Measurements: PubChem BioAssay (NCI)
This is part of a sample that, as a whole, favours compounds with a hit. Of some 83,000 tested, about 20% had one in any assay.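 Method: cells in 96-well plates; compound added at one concentration; 48 h incubation; percent growth measured; values under 10 scored active.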 Active and inactive are the calls of the source.

What follows are compounds tested on BT-549 breast (assay: NCI-60 one-dose screen, 48 h (100 = growth as untreated, 0 = no growth, -100 = all killed)). Conditions: 10 µM unless noted.

| SMILES | growth |
| --- | --- |
| CC(Sc1nc2sc3c(c2c(=O)n1-c1ccc(Cl)cc1)CCCC3)C(=O)Nc1nc(-c2ccc(Br)cc2)cs1 (stereo unspecified) | 90.3% (inactive) |
| C[C@@H](Nc1ncnc2ccc(-c3cnc(N)nc3)cc12)c1ccc(F)cc1 | 69.3% (inactive) |
| CC1(C)CC[C@]23CC[C@]4(C)[C@H](CC[C@@H]5[C@@]6(C)CCCNC(C)(C)[C@@H]6CC[C@]54C)[C@H]2[C@H]1OC3 | 76.4% (inactive) |
| COc1ccc(C(=O)c2nc3ccccc3n2CC(=O)c2ccc(Cl)cc2)cc1 | 47.9% (inactive) |

These compounds were tested on MDA-MB-435 melanoma in the same assay as above. Conditions: 10 µM unless noted.

| SMILES | growth |
| --- | --- |
| CCCCCN1C=C/C(=C\C(=O)N(C)c2ccc(Oc3ccccc3)cc2)c2ccccc21 | 91.4% (inactive) |
| CNC(=O)c1cncc(Cn2nc(C)c(NC(=O)c3ccc(COc4ccc(C(F)(F)F)cc4C)cc3)c2C)c1 | 66.6% (inactive) |
| Nc1c(C(=O)Nc2ccnc3ccccc23)sc2nc3c(cc12)CN(Cc1ccccc1)CC3 | 73.6% (inactive) |
| CC1=C(C(=O)/C=C/c2ccc(N(C)C)cc2)C(c2ccccc2)NC(=S)N1 (stereo unspecified) | 102% (inactive) |
| Nc1nc(Nc2ccccc2SSc2ccccc2Nc2nc(N)nc(-c3cccs3)n2)nc(-c2ccsc2)n1 | 98.1% (inactive) |
| COc1cc2c(cc1OC)C(=O)/C(=C/c1cc(C)c(O)c(C)c1)S2 | -9.36% (active) |
| COc1cc2c(=O)n(CCCN(C)C)c3c4cc5c(cc4ccc3c2cc1OC)OCO5 | 67.6% (inactive) |
| CCN(CC)CC[n+]1cc2cc(OC)c(OC)cc2c2ccc3cc4c(cc3c21)OCO4 | 24.6% (inactive) |
| O=C(Nc1ccc(NC(=O)c2cc(=O)[nH]c3ccccc23)cc1)Nc1cccc(Cl)c1 | 97% (inactive) |
| COc1ccc(/C=C2\Oc3cc(OCCCN4CCCCC4)ccc3C2=O)cc1OC | 100% (inactive) |
| Cc1nc(N)nc(N[C@@H](C)c2nc3cccc(NCc4ccc(C(=O)NO)cc4)c3c(=O)n2-c2ccccc2)n1 | 64.7% (inactive) |
| Cc1ccc(/C=N/NC(=O)CSc2nc3ccccc3c(=O)n2Cc2ccc(S(N)(=O)=O)cc2)cc1 | 46.2% (inactive) |
| COc1cc(/C(C)=C(\c2ccc(Cl)cc2)c2ccc(OCCN3CCCC3)cc2)ccc1F | 51.3% (inactive) |
| COc1cc2nc(-c3ccc(Cl)cc3)cc(OCCCN3CCOCC3)c2cc1OC | 10.2% (inactive) |
| COc1ccc(NC(N)=NCCCOc2ccc(F)cc2)cc1 | 80.4% (inactive) |
| COC(=O)CNC(=O)[C@]12CCC(C)(C)C[C@H]1C1=CC[C@@H]3[C@@]4(C)Cc5c([nH]c6ccccc56)C(C)(C)[C@@H]4CC[C@@]3(C)[C@]1(C)CC2 | 97.8% (inactive) |
| C[C@H]1[C@H](C)CC[C@]2(C(=O)Nc3ccc4ncccc4c3)CC[C@]3(C)C(=CC[C@@H]4[C@@]5(C)CCCNC(C)(C)[C@@H]5CC[C@]43C)[C@H]12 | -91.8% (active) |
| COc1cc(NC(C)CCCNC(=O)CCC(=O)NCCCNCCCCCCCCCCNCCCNC(=O)CCC(=O)NCCCC(C)Nc2cc(OC)cc3cccnc23)c2ncccc2c1 (stereo unspecified) | 75.8% [8 µM] (inactive) |
| CCCCCN1C=C/C(=C\C(=O)n2ccc3ccccc32)c2ccccc21 | 96.1% (inactive) |

| SMILES | growth |
| --- | --- |
| Cc1cc2nc3c4ccc(Br)cc4n(CCN(C)C)c3nc2cc1C | 18.3% (inactive) |
| CC1(C)CC(=O)C2=C(C1)N(c1ccc(F)cc1F)C(N)=C(C#N)C2c1cc(Br)ccc1F (stereo unspecified) | 101% (inactive) |
| C[C@H]1[C@H](C)CC[C@]2(C(=O)NCC#CCN3CCN(C)CC3)CC[C@]3(C)C(=CC[C@@H]4[C@@]5(C)Cc6c([nH]c7ccccc67)C(C)(C)[C@@H]5CC[C@]43C)[C@H]12 | 52.2% (inactive) |
| COc1cc2nc(-c3ccc(C(F)(F)F)cc3)cc(OCCCN3CCOCC3)c2cc1OC | -26% (active) |
| O=C1c2c(c3c4cccc(F)c4[nH]c3c3ccc4ccccc4c23)C(=O)N1O | 60.7% (inactive) |
| O=C1OC(Cc2ccccc2)C1c1ccccc1 (stereo unspecified) | 102% (inactive) |
| COc1cccc(/C=N/NC(=O)c2cnn3c2NC(c2ccccc2)C3)c1Oc1ccccc1 (stereo unspecified) | 1.99% (active) |
| COc1ccc(NC(=O)c2cc(NCc3cc(O)ccc3O)ccc2O)cc1 | 99.7% (inactive) |
| COc1cc2nc(-c3ccc(Cl)cc3)cc(OCCCN3CCCC3)c2cc1OC | -7.23% (active) |
| COc1ccc(C/C(=C(\C)c2ccc(OCCN3CCCC3)cc2)c2ccc(OCCN3CCCC3)cc2)cc1 | -77.2% (active) |
| COc1cc(NC(C)CCCNC(=O)CCC(=O)NCCCNCCCCCCCCNCCCNC(=O)CCC(=O)NCCCC(C)Nc2cc(OC)cc3cccnc23)c2ncccc2c1 (stereo unspecified) | 70.7% (inactive) |
| COc1ccc(Cc2cnc(NC(=O)c3ccc4c(c3)OCCO4)s2)cc1 | 4.11% (active) |
| CC(=O)N1c2ccccc2NC2=C(C(=O)NC2(C)C)C1c1ccco1 (stereo unspecified) | -19.1% (active) |
| O=S(=O)(NCCNc1nccc(-c2c(-c3cccc(F)c3)nc3sccn23)n1)c1ccc(Cl)cc1 | 26.3% (inactive) |
| CC(Sc1nc2sc3c(c2c(=O)n1-c1ccc(Cl)cc1)CCCC3)C(=O)Nc1nc(-c2ccc(Br)cc2)cs1 (stereo unspecified) | 102% (inactive) |
| C[C@@H](Nc1ncnc2ccc(-c3cnc(N)nc3)cc12)c1ccc(F)cc1 | 95.3% (inactive) |
| CC1(C)CC[C@]23CC[C@]4(C)[C@H](CC[C@@H]5[C@@]6(C)CCCNC(C)(C)[C@@H]6CC[C@]54C)[C@H]2[C@H]1OC3 | -80% (active) |
| COc1ccc(C(=O)c2nc3ccccc3n2CC(=O)c2ccc(Cl)cc2)cc1 | -55.4% (active) |
